Experimental data taken from PubChem BioAssay AID485336 (The Scripps Research Institute Molecular Screening Center, 2010).
Potency and affinity values are given separately. Calls of active or inactive are those of the source.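 Rule for the calls: active = average inhibition at 10 µM of 40% or more; inactive = average inhibition at 10 µM below 40%.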

Molecular target: Krueppel-like factor 5 (Homo sapiens) (UniProt Q13887)
Test: KLF5 protein lowering by immunoblot – western blot, chemiluminescence, DLD-1 cells, titration, orthogonal assay for KLF5 inhibitor project, late-stage follow-up (AID 485336)
Conditions: DLD-1 KLF5 protein level, 24 h; series mostly up to 20 µM

Sequence of Krueppel-like factor 5 (Homo sapiens) (Q13887 whole entry, looked up): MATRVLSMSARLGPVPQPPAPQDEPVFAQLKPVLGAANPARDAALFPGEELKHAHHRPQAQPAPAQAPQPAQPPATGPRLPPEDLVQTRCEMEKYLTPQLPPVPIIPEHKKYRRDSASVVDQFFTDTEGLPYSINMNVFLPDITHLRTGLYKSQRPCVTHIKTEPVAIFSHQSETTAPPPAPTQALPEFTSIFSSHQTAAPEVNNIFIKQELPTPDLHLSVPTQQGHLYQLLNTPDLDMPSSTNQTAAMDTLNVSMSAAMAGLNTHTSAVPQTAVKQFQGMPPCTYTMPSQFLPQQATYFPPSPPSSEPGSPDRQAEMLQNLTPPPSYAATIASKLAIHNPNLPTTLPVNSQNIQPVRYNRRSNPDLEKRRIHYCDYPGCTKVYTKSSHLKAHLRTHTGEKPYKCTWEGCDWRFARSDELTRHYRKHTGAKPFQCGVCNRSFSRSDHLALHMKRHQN

With `CCCc1ccc(-c2ccc(/C=C/C(=O)O)cc2)nc1` as the molecule, how does the outcome read?
Its outcome is “inactive”.

Which outcome does the source give for `CCOC(=O)c1sc(NC(=O)c2cc3c(s2)CCC(C)C3)nc1C` (stereo not given) here?
Its outcome is “inactive”.

For `CCOC(=O)c1sc(NC(=O)c2ccc3ncsc3c2)nc1C`, which outcome is on record?
Its outcome is “inactive”.

`COC(=O)c1ccc2nc(Nc3nc4ccc(F)cc4s3)sc2c1` was tested. Which outcome did it give?
The outcome was “inactive”.

How did the outcome turn out when `Cc1ccc2nc(NC(=O)CCCc3nc4ccccc4s3)sc2c1` was run?
Its outcome is “inactive”.
